{
  "source": "PubChem BioAssay AID1159580",
  "about": "(chemical genetic matrix, 2015)",
  "test": "chemical genetic growth profiling, strain panel (AID 1159580);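 also: tested at 20 µM; growth read once vehicle control cultures reached saturation at 30 °C; 1 = growth at the plate median or of vehicle wells; lower values mean less growth of the strain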",
  "details": "S. cerevisiae deletion strains, growth OD",
  "note": "Where “and” joins values, the source holds several entries; their conditions need not be identical. Identical values can stand only once. The whole screen tested about 5,500 compounds, of which about 2,000 (36%) were called active. About 18% were inconclusive and are not listed. The list shows a part of the results. Values without a mark were called inactive. Rule as the data show it: active = normalized growth mostly below about 0.91 (no sharp cut-off); inconclusive = no clear call, values can overlap the other calls; inactive = mostly above about 0.92.",
  "data": [
    {"smiles": "Cc1onc(-c2ccccc2)c1C(=O)NC1C(=O)N2[C@@H]1SC(C)(C)[C@@H]2C(=O)O", "note": "(some centres not stated)", "values": [
      {"measurement": "normalized growth", "setting": "locus YAL013W, strain DEP1, stronger effect = lower value", "result": 1.01},
      {"measurement": "normalized growth", "setting": "locus YAL021C, strain ccr4, stronger effect = lower value", "result": 1.02},
      {"measurement": "normalized growth", "setting": "locus YAL026C, strain drs2, stronger effect = lower value", "result": 1.01},
      {"measurement": "normalized growth", "setting": "locus YAL030W, strain snc1, stronger effect = lower value", "result": 1.02},
      {"measurement": "normalized growth", "setting": "locus YBL061C, strain skt5, stronger effect = lower value", "result": 1.02},
      {"measurement": "normalized growth", "setting": "locus YBR009C, strain hhf1, stronger effect = lower value", "result": 1.02},
      {"measurement": "normalized growth", "setting": "locus YBR021W, strain FUR4, stronger effect = lower value", "result": 0.99},
      {"measurement": "normalized growth", "setting": "locus YBR023C, strain chs3, stronger effect = lower value", "result": 1.02},
      {"measurement": "normalized growth", "setting": "locus YBR171W, strain sec66, stronger effect = lower value", "result": 1.02},
      {"measurement": "normalized growth", "setting": "locus YBR229C, strain ROT2, stronger effect = lower value", "result": 1},
      {"measurement": "normalized growth", "setting": "locus YBR231C, strain swc5, stronger effect = lower value", "result": 1.01},
      {"measurement": "normalized growth", "setting": "locus YBR279W, strain paf1, stronger effect = lower value", "result": 1.01},
      {"measurement": "normalized growth", "setting": "locus YCL011C, strain gbp2, stronger effect = lower value", "result": 1.03},
      {"measurement": "normalized growth", "setting": "locus YCL016C, strain dcc1, stronger effect = lower value", "result": 1.06},
      {"measurement": "normalized growth", "setting": "locus YCL029C, strain bik1, stronger effect = lower value", "result": 1.02},
      {"measurement": "normalized growth", "setting": "locus YCL061C, strain MRC1, stronger effect = lower value", "result": 1.02},
      {"measurement": "normalized growth", "setting": "locus YCL069W, strain vba3, stronger effect = lower value", "result": 1.02},
      {"measurement": "normalized growth", "setting": "locus YCR088W, strain abp1, stronger effect = lower value", "result": 1.02},
      {"measurement": "normalized growth", "setting": "locus YDL005C, strain med2, stronger effect = lower value", "result": 1.01},
      {"measurement": "normalized growth", "setting": "locus YDL035C, strain GPR1, stronger effect = lower value", "result": 1},
      {"measurement": "normalized growth", "setting": "locus YDL040C, strain nat1, stronger effect = lower value", "result": 1.01},
      {"measurement": "normalized growth", "setting": "locus YDL074C, strain BRE1, stronger effect = lower value", "result": 1.03},
      {"measurement": "normalized growth", "setting": "locus YDL101C, strain DUN1, stronger effect = lower value", "result": 1.02},
      {"measurement": "normalized growth", "setting": "locus YDL134C, strain PPH21, stronger effect = lower value", "result": 1},
      {"measurement": "normalized growth", "setting": "locus YDL185W, strain tfp1, stronger effect = lower value", "result": 1.01},
      {"measurement": "normalized growth", "setting": "locus YDL192W, strain arf1, stronger effect = lower value", "result": 1.01},
      {"measurement": "normalized growth", "setting": "locus YDR001C, strain nth1, stronger effect = lower value", "result": 1.01},
      {"measurement": "normalized growth", "setting": "locus YDR069C, strain doa4, stronger effect = lower value", "result": 1.01},
      {"measurement": "normalized growth", "setting": "locus YDR101C, strain arx1, stronger effect = lower value", "result": 1.01},
      {"measurement": "normalized growth", "setting": "locus YDR137W, strain rgp1, stronger effect = lower value", "result": 1.04},
      {"measurement": "normalized growth", "setting": "locus YDR150W, strain NUM1, stronger effect = lower value", "result": 1.01},
      {"measurement": "normalized growth", "setting": "locus YDR159W, strain sac3, stronger effect = lower value", "result": 1},
      {"measurement": "normalized growth", "setting": "locus YDR162C, strain NBP2, stronger effect = lower value", "result": 1.01},
      {"measurement": "normalized growth", "setting": "locus YDR195W, strain ref2", "result": 0.996},
      {"measurement": "normalized growth", "setting": "locus YDR297W, strain sur2, stronger effect = lower value", "result": 1.01},
      {"measurement": "normalized growth", "setting": "locus YDR318W, strain mcm21, stronger effect = lower value", "result": 1.01},
      {"measurement": "normalized growth", "setting": "locus YDR334W, strain swr1, stronger effect = lower value", "result": 1.02},
      {"measurement": "normalized growth", "setting": "locus YDR335W, strain msn5, stronger effect = lower value", "result": 1.02},
      {"measurement": "normalized growth", "setting": "locus YDR388W, stronger effect = lower value", "result": 1.01},
      {"measurement": "normalized growth", "setting": "locus YDR392W, strain spt3, stronger effect = lower value", "result": 0.959},
      {"measurement": "normalized growth", "setting": "locus YDR502C, strain sam2, stronger effect = lower value", "result": 1.01},
      {"measurement": "normalized growth", "setting": "locus YEL003W, strain gim4, stronger effect = lower value", "result": 0.988},
      {"measurement": "normalized growth", "setting": "locus YEL037C, strain rad23, stronger effect = lower value", "result": 1.01},
      {"measurement": "normalized growth", "setting": "locus YEL061C, strain CIN8 (second series), stronger effect = lower value", "result": 1},
      {"measurement": "normalized growth", "setting": "locus YEL061C, strain CIN8, stronger effect = lower value", "result": 1.01},
      {"measurement": "normalized growth", "setting": "locus YER015W, strain faa2, stronger effect = lower value", "result": 1.01},
      {"measurement": "normalized growth", "setting": "locus YER016W, strain bim1, stronger effect = lower value", "result": 1.03},
      {"measurement": "normalized growth", "setting": "locus YER110C, stronger effect = lower value", "result": 1.01},
      {"measurement": "normalized growth", "setting": "locus YER111C, strain swi4, stronger effect = lower value", "result": 1.01},
      {"measurement": "normalized growth", "setting": "locus YER155C, strain BEM2 (second series), stronger effect = lower value", "result": 1.02},
      {"measurement": "normalized growth", "setting": "locus YER155C, strain BEM2, stronger effect = lower value", "result": 1.01},
      {"measurement": "normalized growth", "setting": "locus YER167W, strain BCK2, stronger effect = lower value", "result": 1.01},
      {"measurement": "normalized growth", "setting": "locus YFR010W, strain ubp6, stronger effect = lower value", "result": 1.01},
      {"measurement": "normalized growth", "setting": "locus YGL078C, strain dbp3, stronger effect = lower value", "result": 0.998},
      {"measurement": "normalized growth", "setting": "locus YGL086W, strain mad1, stronger effect = lower value", "result": 0.991},
      {"measurement": "normalized growth", "setting": "locus YGL167C, strain pmr1, stronger effect = lower value", "result": 1.02},
      {"measurement": "normalized growth", "setting": "locus YGL173C, strain kem1, stronger effect = lower value", "result": 1.01},
      {"measurement": "normalized growth", "setting": "locus YGL227W, strain vid30, stronger effect = lower value", "result": 1.02},
      {"measurement": "normalized growth", "setting": "locus YGL240W, strain doc1, stronger effect = lower value", "result": 1.02},
      {"measurement": "normalized growth", "setting": "locus YGL248W, strain PDE1, stronger effect = lower value", "result": 1},
      {"measurement": "normalized growth", "setting": "locus YGL253W, strain hxk2, stronger effect = lower value", "result": 1.02},
      {"measurement": "normalized growth", "setting": "locus YGR078C, strain PAC10, stronger effect = lower value", "result": 1.02},
      {"measurement": "normalized growth", "setting": "locus YGR135W, strain pre9, stronger effect = lower value", "result": 1.01},
      {"measurement": "normalized growth", "setting": "locus YGR229C, strain SMI1, stronger effect = lower value", "result": 1},
      {"measurement": "normalized growth", "setting": "locus YGR252W, strain gcn5, stronger effect = lower value", "result": 0.939},
      {"measurement": "normalized growth", "setting": "locus YHR013C, strain ard1, stronger effect = lower value", "result": "1.22 [resistant] (active)"},
      {"measurement": "normalized growth", "setting": "locus YHR027C, strain rpn1, stronger effect = lower value", "result": 1.02},
      {"measurement": "normalized growth", "setting": "locus YHR030C, strain SLT2, stronger effect = lower value", "result": "1.01 and 0.989"},
      {"measurement": "normalized growth", "setting": "locus YHR079C, strain IRE1 (second series), stronger effect = lower value", "result": 1.01},
      {"measurement": "normalized growth", "setting": "locus YHR079C, strain IRE1, stronger effect = lower value", "result": 0.965},
      {"measurement": "normalized growth", "setting": "locus YHR094C, strain hxt1, stronger effect = lower value", "result": 1.01},
      {"measurement": "normalized growth", "setting": "locus YHR129C, strain ARP1, stronger effect = lower value", "result": 1.01},
      {"measurement": "normalized growth", "setting": "locus YHR142W, strain chs7, stronger effect = lower value", "result": 1.02},
      {"measurement": "normalized growth", "setting": "locus YHR200W, strain rpn10, stronger effect = lower value", "result": 1.02},
      {"measurement": "normalized growth", "setting": "locus YIL066C, strain RNR3, stronger effect = lower value", "result": 1.01},
      {"measurement": "normalized growth", "setting": "locus YIL073C, strain SPO22, stronger effect = lower value", "result": 1.01},
      {"measurement": "normalized growth", "setting": "locus YIL125W, strain kgd1, stronger effect = lower value", "result": 1.01},
      {"measurement": "normalized growth", "setting": "locus YIR030C, strain dcg1, stronger effect = lower value", "result": 1.02},
      {"measurement": "normalized growth", "setting": "locus YJL092W, strain hpr5, stronger effect = lower value", "result": 1.02},
      {"measurement": "normalized growth", "setting": "locus YJL095W, strain BCK1 (second series), stronger effect = lower value", "result": 1.02},
      {"measurement": "normalized growth", "setting": "locus YJL095W, strain BCK1, stronger effect = lower value", "result": "1.01 and 0.989"},
      {"measurement": "normalized growth", "setting": "locus YJL115W, strain asf1, stronger effect = lower value", "result": 1.01},
      {"measurement": "normalized growth", "setting": "locus YJL129C, strain trk1, stronger effect = lower value", "result": 0.994},
      {"measurement": "normalized growth", "setting": "locus YJL134W, strain LCB3, stronger effect = lower value", "result": 1.01},
      {"measurement": "normalized growth", "setting": "locus YJL154C, strain vps35, stronger effect = lower value", "result": 1.02},
      {"measurement": "normalized growth", "setting": "locus YJL164C, strain tpk1, stronger effect = lower value", "result": 1.02},
      {"measurement": "normalized growth", "setting": "locus YJL166W, strain qcr8, stronger effect = lower value", "result": 1.03},
      {"measurement": "normalized growth", "setting": "locus YJL168C, strain set2, stronger effect = lower value", "result": 1},
      {"measurement": "normalized growth", "setting": "locus YJL187C, strain SWE1 (second series), stronger effect = lower value", "result": 1.01},
      {"measurement": "normalized growth", "setting": "locus YJL187C, strain SWE1, stronger effect = lower value", "result": 1.02},
      {"measurement": "normalized growth", "setting": "locus YJR043C, strain POL32, stronger effect = lower value", "result": 1.02},
      {"measurement": "normalized growth", "setting": "locus YJR066W, strain TOR1, stronger effect = lower value", "result": 0.933}
    ]}
  ]
}
